This excerpt belongs to a sample that is enriched for hits.
IDE exosite inh – exo-site inhibitors of human insulin-degrading enzyme | purified IDE, FL-6b probe fluorescence polarization; stronger effect = lower value | z-score at 20 µM | hit rate 6.3% among 17,000 | AID 1259349;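 active means z-score of -3 or lower, meaning strong loss of probe binding signal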;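 further: His-tagged human IDE residues 42-1019 made in E. coli with 30 nM FL-6b probe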
The depositor's hits bear a star; ! = not active in a repeat.

`CN1C(=O)c2cc(NC(=O)Cc3cccs3)ccc2OC[C@H]2O[C@@H](CC(=O)NCCCN3CCOCC3)CC[C@@H]21` gave IDE exosite inh -0.5.
`COc1ccc2c3c([nH]c2c1)[C@H](CO)N(S(C)(=O)=O)CC31CCN(C(=O)Nc2ccccc2)CC1` gave IDE exosite inh 0.71.
O=C(c1ccc(F)cc1)N1CCCCN2[C@@H](CO)[C@H](c3ccc(C#CC4(O)CCCC4)cc3)[C@@H]2C1 was read as IDE exosite inh 5.8.
For O=C(c1cccnc1)N1CC(=O)N2[C@H](CO)[C@@H](c3ccc(-c4cccnc4)cc3)[C@H]2C1 the results were IDE exosite inh 0.23.
For COc1ccc(-c2ccc([C@H]3[C@H]4CN(CC5CCOCC5)CCCCN4[C@H]3CO)cc2)cc1 the results were IDE exosite inh 0.75.
For CCS(=O)(=O)Nc1ccc2c(c1)C(=O)N(C)C[C@@H](OC)[C@H](C)CN(C(=O)c1ccc3c(c1)OCO3)[C@H](C)CO2 the results were IDE exosite inh 0.67.
`COc1cccc(C#Cc2ccc([C@H]3[C@@H](CO)N(C(=O)C4CCOCC4)[C@H]3C#N)cc2)c1` gave IDE exosite inh -5.1*.
`Cc1ccc(-c2ccc([C@@H]3[C@H]4CN(C(=O)c5cccnc5)CC(=O)N4[C@H]3CO)cc2)cc1` gave IDE exosite inh -3.6*.
For COc1ccccc1-c1ccc([C@H]2[C@@H](CO)N[C@@H]2CNC(=O)C2CC2)cc1 the results were IDE exosite inh -4.2*.
`Cc1ccccc1-c1ccc([C@@H]2[C@@H](CO)N3CCCCN(C(=O)Nc4ccc(F)cc4)C[C@@H]23)cc1` gave IDE exosite inh 0.29.
For COc1cccc(NC(=O)Nc2ccc3c(c2)C(=O)N(C)C[C@@H](OC)[C@H](C)CN[C@@H](C)CO3)c1 the results were IDE exosite inh 0.18.
For Cc1cccc(-c2ccc([C@H]3[C@@H](CO)N4CCCCN(Cc5cccnc5)C[C@@H]34)cc2)c1 the results were IDE exosite inh -1.8.
For COc1ccccc1-c1ccc([C@H]2[C@@H](C#N)N(C(=O)C3CCC3)[C@H]2CO)cc1 the results were IDE exosite inh -5*.
C[C@H](CO)N1C[C@H](C)[C@@H](CN(C)S(=O)(=O)c2ccc(F)cc2)Oc2ccc(NS(=O)(=O)c3cn(C)cn3)cc2C1=O was read as IDE exosite inh -0.28.
COc1ccc(-c2ccc([C@H]3[C@@H](CO)N4C(=O)CN(C(=O)Cc5ccccn5)C[C@@H]34)cc2)cc1 was read as IDE exosite inh 0.65.
COCC(=O)N1CC2(C1)CN(Cc1ccc3c(c1)OCO3)[C@H](CO)c1c2c2ccc(OC)cc2n1C was read as IDE exosite inh -1.6.
For O=C(c1ccc2c(c1)OCO2)N1CC(=O)N2[C@H](C1)[C@@H](c1ccc(C#CC3CCCC3)cc1)[C@@H]2CO the results were IDE exosite inh 1.5.
`O=C(Nc1ccc(F)cc1)N1CC(=O)N2[C@H](CO)[C@H](c3ccc(C#CC4CC4)cc3)[C@H]2C1` gave IDE exosite inh 0.55.
For O=C(CN1CCOCC1)N1CCCCN2[C@H](CO)[C@@H](c3ccc(/C=C/c4ccccc4)cc3)[C@H]2C1 the results were IDE exosite inh -9.3*.
`CN(C)C(=O)c1cccc(-c2ccccc2[C@H]2[C@@H](C#N)N(C(=O)C3CC3)[C@H]2CO)c1` gave IDE exosite inh 3.9.
Cc1cccc(S(=O)(=O)N2C[C@@H]3N[C@H](C2)C3c2ccc(-c3ccccc3C)cc2)c1 (stereo partly specified) was read as IDE exosite inh -6.6*!.
`N#C[C@H]1[C@@H](c2ccc(C#Cc3ccccc3F)cc2)[C@@H](CO)N1C(=O)C1CCOCC1` gave IDE exosite inh -3.7*.
For COc1ccc2c3c([nH]c2c1)[C@H](CO)N(C(C)=O)CC31CCN(Cc2cc(-c3ccccc3)on2)CC1 the results were IDE exosite inh 0.16.
For CCCC#Cc1ccc([C@H]2[C@@H](CO)N3C(=O)CN(C(=O)Nc4cc(F)ccc4F)C[C@@H]23)cc1 the results were IDE exosite inh 3.7.
`CCS(=O)(=O)N1CCC2(CC1)CN(C(=O)c1cccc(F)c1)[C@H](CO)c1c2c2ccc(OC)cc2n1C` gave IDE exosite inh 0.66.
`O=C(c1ccncc1)N1CC(=O)N2[C@H](C1)[C@H](c1ccc(C#CCC3CCCC3)cc1)[C@@H]2CO` gave IDE exosite inh 3.6.
`Cn1cnc(S(=O)(=O)N2CCCCN3[C@H](CO)[C@@H](c4ccc(-c5cccc(F)c5)cc4)[C@H]3C2)c1` gave IDE exosite inh 0.035.
Screening CN(C)CC(=O)N1CCCCN2[C@H](C1)[C@@H](c1ccc(/C=C/c3ccccc3)cc1)[C@@H]2CO returned IDE exosite inh -5.9*.
For CO[C@@H]1CC[C@H]2CCN(C)C(=O)[C@H](C)N(C)C(=O)c3cccc(C#N)c3OC[C@H]1O2 the results were IDE exosite inh -0.16.
For COc1cccc(NC(=O)N2CC(=O)N3[C@H](CO)[C@@H](c4ccc(Br)cc4)[C@H]3C2)c1 the results were IDE exosite inh 2.8.
`O=C(C[C@@H]1CC[C@H]2[C@@H](COC[C@@H](O)CN2Cc2cc(F)ccc2F)O1)NCc1ccc(Oc2ccccc2)cc1` gave IDE exosite inh 0.18.
Screening COc1ccc(-c2ccc([C@H]3[C@H]4CN(C(=O)NC(C)C)CC(=O)N4[C@H]3CO)cc2)cc1 returned IDE exosite inh 1.7.
